According to article PMC5540273 (PLoS ONE, 2017):
“And” between values parts separate entries of the source, which are not always exact repeats. Equal entries are not always repeated. Where two headings read alike, the source gives them in different places.

How the values were obtained:
CDK4-cyclinD3 = conditions: n = 1
CDK4 = conditions: n = 1
CDK5 = conditions: concentration: 1 μM, replicates: in singlicate; n = 1
CDK7 = conditions: concentration: 1 μM, replicates: in singlicate, n = 1
CDK8 = conditions: concentration: 1 μM, replicates: in singlicate, n = 1
CDK9 = conditions: concentration: 1 μM, replicates: in singlicate, n = 1
CDKL1 = conditions: concentration: 1 μM, replicates: in singlicate, n = 1
CDKL2 = conditions: concentration: 1 μM, replicates: in singlicate, n = 1
CDKL3 = conditions: concentration: 1 μM, replicates: in singlicate; n = 1
CDKL5 = conditions: concentration: 1 μM, replicates: in singlicate; n = 1
[1] = concentration: 1 μM, replicates: in singlicate
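Note: KINOMEscan kinase panel screen.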

| SMILES | %Inh (CDK4-cyclinD3; [1]) | %Inh (CDK4; [1]) | %Inh (CDK5) | %Inh (CDK7) | %Inh (CDK8) | %Inh (CDK9) | %Inh (CDKL1) | %Inh (CDKL2) | %Inh (CDKL3) | %Inh (CDKL5) | %Inh (CDK4; concentration: 1 μM, replicates: in singlicate, 1 µM) | %Inh (CDK7; 1 µM) | %Inh (CDK8; 1 µM) | %Inh (CDK9; 1 µM) | %Inh (CDKL1; 1 µM) | %Inh (CDKL2; 1 µM) | %Inh (CDK4-cyclinD3; 1 µM) | %Inh (CDK4; 1 µM) |
| --- | --- | --- | --- | --- | --- | --- | --- | --- | --- | --- | --- | --- | --- | --- | --- | --- | --- | --- |
| O=C1NC(=O)C(N2CCc3ccccc32)=C1c1cccc(Cl)c1 [SB-408010] | 0% | 0% | 7% | 9% | 0% | 0% | 0% | 11% | 0% | 0% | – | – | – | – | – | – | – | – |
| O=C1Cc2cc(Nc3nc(NCc4cccc(S(=O)(=O)C(F)(F)F)c4)ncc3C(F)(F)F)ccc2N1 | 0% | 27% | 14% | 4% | 3% | 10% | 21% | 4% | 3% | 18% | – | – | – | – | – | – | – | – |
| O=C(NOCC1CC1)c1ccc(F)c(F)c1Nc1ccc(I)cc1Cl | 0% | 0% | 5% | 0% | 0% | 0% | 0% | 0% | 20% | 0% | – | – | – | – | – | – | – | – |
| Cc1cccc(Cn2ccn3c(=O)cc(N4CCOCC4)nc23)c1 [GSK2297542] | 0% | 6% | 0% | 0% | 31% | 0% | 20% | 29% | 0% | 0% | – | – | – | – | – | – | – | – |
| O=c1cc(N2CCOCC2)nc2n(Cc3cccc(F)c3)ccn12 [GSK2297430] | 0% | 19% | 0% | 0% | 26% | 0% | 0% | 0% | 0% | 0% | – | – | – | – | – | – | – | – |
| COc1cc2c(cc1OC[C@@H](O)CO)ncc1c3ccc(C#N)cc3[nH]c21 | 0% | 4% | 17% | 99.5% | 15% | 0% | 12% | 0% | 8% | 0% | – | – | – | – | – | – | – | – |
| Cc1cccc(-c2nc(Nc3ccc4ncsc4c3)c3ccccc3n2)n1 [GW867588] | 0% | 7% | 0% | 17% | 43% | 3% | 1% | 0% | 1% | 0% | – | – | – | – | – | – | – | – |
| COc1cc2ncn(-c3cc(OCc4sccc4Cl)c(C(N)=O)s3)c2cc1OC [GSK448459] | 0% | 12% | 0% | 0% | 69% | 0% | 23% | 33% | 0% | 0% | – | – | – | – | – | – | – | – |
| O=C(NCCNc1ccnc(Nc2ccc(F)cc2)n1)c1cc2ccccc2s1 [GSK1379874] | 0% | 0% | 0% | 0% | 38% | 0% | 8% | 5% | 0% | 0% | – | – | – | – | – | – | – | – |
| O=C(c1ccc(-c2cc(-c3c[nH]nc3-c3ccccn3)ccn2)cc1)N1CCOCC1 [GW812171] | 0% | 1% | 0% | 17% | 7% | 0% | 25% | 8% | 0% | 0% | – | – | – | – | – | – | – | – |
| COCCNC(=O)c1ccc(-c2cc(C(=O)NC3CC3)cc(F)c2C)cc1 [GW868318] | 0% | 21% | 11% | 25% | 0% | 0% | 19% | 28% | 27% | 26% | – | – | – | – | – | – | – | – |
| O=C(Nc1n[nH]c2cc(-c3cccc(F)c3)ccc12)C1CC1 [SB-735464] | 7% | 44% | 3% | 0% | 0% | 0% | 6% | 57% | 28% | 4% | – | – | – | – | – | – | – | – |
| NCCNS(=O)(=O)c1ccc(-c2ccnc3[nH]ccc23)cc1 [GSK977617] | 0% | – | 0% | – | – | – | – | – | 0% | 0% | 34% and 27% | 85% and 74% | 20% and 19% | 5% and 26% | 10% and 1% | 0% and 8% | – | – |
| NS(=O)(=O)c1cccc(-c2ccc3ncc(N4CCOCC4)nc3c2)c1 [GSK1535721] | 0% | 12% | 0% | 20% | 31% | 3% | 15% | 0% | 0% | 0% | – | – | – | – | – | – | – | – |
| N#Cc1c(N2CCOCC2)sc(-c2ccn[nH]2)c1-c1ccc(Cl)cc1 | 2% | 29% | 15% | 43% | 0% | 0% | 0% | 0% | 0% | 0% | – | – | – | – | – | – | – | – |
| COc1ccc(Nc2nccc(N3CCC(NC(=O)Nc4cc(C)ccc4C)C3)n2)cc1 (stereo not shown) [GSK1379741] | 0% | 0% | 0% | 0% | 11% | 0% | 0% | 44% | 0% | 5% | – | – | – | – | – | – | – | – |
| CN(C(=O)c1ccc(-c2cc(-c3c[nH]nc3-c3ccccn3)ccn2)cc1)C1CCOCC1 [GW810083] | 0% | 15% | 0% | 9% | 45% | 0% | 21% | 0% | 47% | 0% | – | – | – | – | – | – | – | – |

| SMILES | %Inh (CDK4-cyclinD3; [1]) | %Inh (CDK4; [1]) | %Inh (CDK5) | %Inh (CDK7) | %Inh (CDK8) | %Inh (CDK9) | %Inh (CDKL1) | %Inh (CDKL2) | %Inh (CDKL3) | %Inh (CDKL5) | %Inh (CDK4; concentration: 1 μM, replicates: in singlicate, 1 µM) | %Inh (CDK7; 1 µM) | %Inh (CDK8; 1 µM) | %Inh (CDK9; 1 µM) | %Inh (CDKL1; 1 µM) | %Inh (CDKL2; 1 µM) | %Inh (CDK4-cyclinD3; 1 µM) | %Inh (CDK4; 1 µM) |
| --- | --- | --- | --- | --- | --- | --- | --- | --- | --- | --- | --- | --- | --- | --- | --- | --- | --- | --- |
| Cn1ccc2ncnc(Oc3ccc(NC(=O)Nc4ccncc4)c(Cl)c3)c21 | 0% | 0% | 0% | 0% | 0% | 0% | 0% | 0% | 0% | 49% | – | – | – | – | – | – | – | – |
| Cc1c(Cn2c(C)nn3c(=O)cc(N4CCOC(C)C4)nc23)cccc1C(F)(F)F (stereo not shown) [GSK2344444] | 0% | 25% | 0% | 0% | 0% | 2% | 0% | 4% | 0% | 0% | – | – | – | – | – | – | – | – |
| [2H]C([2H])(c1cccc(C(F)(F)F)c1C)n1ccn2c(=O)nc(N3CCOCC3)cc12 [GSK2336394] | 0% | 14% | 0% | 0% | 2% | 0% | 8% | 22% | 0% | 0% | – | – | – | – | – | – | – | – |
| COc1ccc(Nc2nccc(N3CCC(NC(=O)Nc4cccc(C(C)=O)c4)C3)n2)cc1 (stereo not shown) [GSK1379731] | 0% | 8% | 0% | 0% | 61% | 0% | 1% | 43% | 0% | 0% | – | – | – | – | – | – | – | – |
| COc1ccc(S(=O)(=O)NC2CCN(c3cc(C)nc(Nc4cccc(C#N)c4)n3)CC2)cc1.O=C(O)C(F)(F)F [GSK1653539] | 0% | 38% | 0% | 0% | 4% | 0% | 15% | 0% | 0% | 0% | – | – | – | – | – | – | – | – |
| Cc1nnc(-c2ccc(C)c(-c3ccc(C(=O)Nc4ccc(NS(C)(=O)=O)cc4)cc3)c2)o1 [GW702865] | 0% | 0% | 0% | 0% | 28% | 0% | 5% | 18% | 0% | 0% | – | – | – | – | – | – | – | – |
| O=c1cc(N2CCOCC2)nc2n(Cc3cccc(Cl)c3Cl)c(C3CC3)nn12 [GSK2358994] | – | – | 7% | 5% | 0% | 0% | 20% | 0% | 0% | 0% | – | – | – | – | – | – | 0% | 0% |
| Nc1nc(-c2ccc3c(N)n[nH]c3c2)cc(N2CCCC2)n1 [GSK2227430] | 0% | 0% | 0% | 0% | 0% | 0% | 72% | 0% | 0% | 0% | – | – | – | – | – | – | – | – |
| Fc1ccc(-c2ncn(CCCN3CCOCC3)c2-c2ccccn2)cc1 [SB-211742] | 0% | 0% | 0% | 0% | 29% | 0% | 40% | 49% | 4% | 5% | – | – | – | – | – | – | – | – |
| Fc1ccc(-c2ncn(CCCN3CCOCC3)c2-c2cccnc2)cc1 [SB-211743] | 0% | 1% | 0% | 8% | 0% | 0% | 28% | 0% | 0% | 0% | – | – | – | – | – | – | – | – |
| CNc1ncnc2[nH]ncc12 [SKF-18355] | 0% | 17% | 0% | 0% | 0% | 0% | 8% | 30% | 19% | 3% | – | – | – | – | – | – | – | – |
| c1ccc(-c2n[nH]cc2-c2ccnc3ccccc23)nc1 [GW271431] | 0% | 0% | 0% | 0% | 5% | 0% | 7% | 5% | 0% | 6% | – | – | – | – | – | – | – | – |
| c1ccc(-c2cc(-c3c[nH]nc3-c3ccccn3)ccn2)cc1 [GW576604] | 0% | 49% | 0% | 0% | 13% | 0% | 0% | 0% | 0% | 0% | – | – | – | – | – | – | – | – |
| CCn1cnc2c(N)ncnc21 [GW345098] | 0% | 0% | 28% | 20% | 7% | 0% | 25% | 0% | 0% | 0% | – | – | – | – | – | – | – | – |
| CN1c2ccc(NCc3ccc(F)cc3)cc2-c2c(cnn2C)S1(=O)=O | 0% | 0% | 6% | 0% | 62% | 15% | 20% | 19% | 0% | 0% | – | – | – | – | – | – | – | – |
| COc1ccc(COc2cc(-n3cnc4ccccc43)sc2C(N)=O)cc1 [GSK1024304] | 0% | 40% | 0% | 0% | 29% | 0% | 7% | 18% | 0% | 0% | – | – | – | – | – | – | – | – |
| N#Cc1ccc(-c2cc(-c3c[nH]nc3-c3ccccn3)ccn2)cc1 [GW693028] | 2% | 11% | 0% | 0% | 23% | 0% | 8% | 13% | 0% | 0% | – | – | – | – | – | – | – | – |
